The subject of the assay is MDA-MB-468 breast. In words: NCI-60 one-dose screen, 48 h (100 = growth as untreated, 0 = no growth, -100 = all killed). The following applies: 10 µM unless noted.

About 83,000 compounds went through this panel and 20% of them were active in at least one assay; those are over-represented in the sample as a whole.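 Each cell line was grown in a 96-well plate and treated with one concentration of compound for 48 hours. Values below 10 were considered active.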 A number with no mark means an inactive call. Activity calls are given as the source filed them.

As to `O=C1/C(=C/c2ccc(-c3ccccc3C(F)(F)F)o2)SC(=S)N1CCc1ccc(O)cc1`, the growth is 28.8%.
For the molecule `C#CCNC(=O)[C@H](Cc1ccccc1)NC(=O)[C@]12CC[C@@H](C(=C)C)[C@@H]1[C@H]1CC[C@@H]3[C@@]4(C)CCC(=O)C(C)(C)[C@@H]4CC[C@@]3(C)[C@]1(C)CC2`, the growth was 63.7%.
With `CC[N+](CC)(CC(=O)Nc1c(C)cccc1C)Cc1ccccc1`, the growth is 63.8%.
In the case of `CC/C(=C(/c1ccc(OCCN(C)C)cc1)c1ccc(OC(=O)CCCCC(=O)c2c(C)[nH]c(/C=C3\N=C(c4ccc[nH]4)C=C3OC)c2C)cc1)c1ccccc1`, the growth is 47.5%.
In the case of `C1CCc2onc(-c3noc4c3CCCCC4)c2CC1`, the growth is 108%.
The figure for `CCCCCCCCCCCCCC[n+]1ccc(C(N)=O)cc1` is -40.6% (active); for `COc1cccc(-c2nn(-c3ccccc3)cc2-c2ccnc(NCCNC(=O)Nc3ccccc3)c2)c1` it is 49.7%.
On to `CC(=O)N1N=C(c2ccc(Cl)cc2)CC1c1sc(Cl)nc1Cl` (configuration not stated), for which the growth was 74.9%.
For `O=CNc1c(Cl)cc2c(c1Cl)Cc1cc([N+](=O)[O-])ccc1-2`, the growth was -3.02% (active).
Turning to `COc1ccc(Nc2nc(N)nc3c2CCc2occc2-3)cc1`, the growth was 101%.
`O=c1ccc(-c2nc(N3CCOCC3)c3ccccc3n2)c[nH]1`: the growth is 95.8%.
For the molecule `O=C1c2ccccc2C2(c3ccc(O)cc3)c3ccccc3Oc3cccc1c32` (configuration not stated), the growth was -8.79% (active).
Take `C=C(C)[C@@H]1CC[C@]2(C(N)=O)CC[C@]3(C)[C@H](CC[C@@H]4[C@@]5(C)CCCNC(C)(C)[C@@H]5CC[C@]43C)[C@@H]12`: the growth was 78.3%.
As to `O=c1[nH][nH]c(-c2ccc(F)cc2)c1-c1nc2ccccc2s1`, the growth is 100%.
In the case of `CC(=S)Nc1ccccc1`, the growth was 103%.
With `CCOC(=O)C1=C(C)NC(=O)NC1c1ccc(OCC(=O)N/N=C/c2ccc(Cl)cc2)cc1` (configuration not stated), the growth is 96.5%.
The figure for `CCN(CC)c1ccc2nc3c4ccccc4c(=O)cc-3n(-c3ccccc3)c2c1` is -17.5% (active); for `CCN(CC)CCNc1nc2ccccc2c2c(=O)c3cc(Cl)ccc3sc12` it is 56.2%.
Take `CCOC(=O)N1CCN(CCCCl)CC1`: the growth was 97.4%.
For `O=C(NCCNC(=O)Oc1cccc2ccccc12)Oc1cccc2ccccc12`, the growth was 103%.
In the case of `OCCNc1ccccc1`, the growth is 99.4%.
With `CCN1C(=O)N(CC)C2C1NC(=S)N2/N=C/C=C/c1cccs1` (configuration not stated), the growth is 7.59% (active).
`O=C(N/N=C(\CS(=O)(=O)c1ccccc1)c1cc2cc(Br)ccc2oc1=O)c1ccccc1`: the growth was 109%.
On to `CC(C)(C)OC(=O)N[C@@H](Cc1ccccc1)C(=O)N(Cc1ccccc1)C1(C(=O)NCc2ccccc2)CCN(Cc2ccccc2)CC1`, for which the growth was 7.09% (active).
Under `COc1cc2nccc(Oc3ccc(NC(=O)C4(C(=O)Nc5ccc(F)cc5)CC4)cc3)c2cc1Oc1ccc(N)cn1` stands 31.7%; under `N#Cc1ccc(NC(=O)c2sc3nc4c(cc3c2N)C(=O)CCC4)cc1`, 97.6%; under `C=C1C(=O)O[C@H]2[C@H]1CC/C(C(=O)NCCCCCCCCNC(=O)/C1=C/CC[C@@]3(C)O[C@H]3[C@H]3OC(=O)C(=C)[C@@H]3CC1)=C\CC[C@@]1(C)O[C@@H]21`, 35.7%.
Turning to `C=CCN(C)C`, the growth is 102%.
The figure for `COc1ccc(-c2nc(Cl)c3c(C)nn(-c4ccc(F)cc4)c3n2)cc1` is 105%.
In the case of `OC[C@@H](O)C(O[C@@H]1O[C@H](CO)[C@H](O)[C@H](O)[C@H]1O)[C@H](O)[C@@H](O)CO` (some centres not stated), the growth is 94.7%.
Take `Cc1ccc(OCCOCCOCCOCCOCCOc2ccc(C)n(O)c2=S)c(=S)n1O`: the growth is -22.8% (active).
In the case of `COc1cc2nc(-c3ccc(C(F)(F)F)cc3)cc(OCCN3CCCC3)c2cc1OC`, the growth is 89.4%.
In the case of `Cn1c([N+](=O)[O-])cnc1C=C1C(=O)c2ccccc2C1=O`, the growth is 51.3%.
With `COc1ccc(/C=C2\SC(=O)N(Cc3cc(=O)oc4ccc(OC)cc34)C2=O)cc1`, the growth is 46.6%.
`CCOC(=O)C#Cc1c(C(=O)OCC)nnn1[C@@H]1O[C@H](CO)[C@H]2OC3(CCCCC3)O[C@H]21`: the growth was -19.7% (active).
In the case of `Cc1ccc(S(=O)(=O)OCCN(CCOS(=O)(=O)c2ccc(C)cc2)c2c[nH]c(=O)[nH]c2=O)cc1`, the growth was 98.5%.
Regarding `CCN(CC)CC(O)c1cc(-c2ccc(Cl)cc2)nc2c(C)c(Cl)ccc12` (configuration not stated), the growth was -88.6% (active).

The values are drawn from PubChem BioAssay (NCI).
